# Screening results from PubChem.
# This is a sample that favours compounds with a hit; in the whole collection about 10% have one here.
# GPT2 inhibitor = GPT2 alanine aminotransferase inhibition. AID 1671188. 100,000 compounds, 0.25% hits. Potency, µM (series often up to 57.7 µM), without a hit: top-dose activity change, negative = inhibition, usual class: inhibitors. Recombinant GPT2, coupled pyruvate oxidase/HRP Amplex Red fluorescence. Q8TD30; further: potency means the concentration at half of the fitted maximal effect; on the % scale 0 is the no-effect control and ±100 the full control effect; nearly all actives have a fitted effect of over 60% in size
#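 Inhibition is scored from Amplex Red fluorescence generated when pyruvate oxidase and HRP act on pyruvate released by GPT2. Reactions contain 10ng/uL enzyme, 250uM a-KG and 2mM L-alanine and run 30 min at room temperature.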
# NIH3T3 tox = kills NIH 3T3 cells; Potency, µM (top dose mostly 96.7 µM), for the others: at the top dose activity change, negative = cytotoxicity, most hits filed as inhibitors; 94,000 compounds, 4.3% hits; NIH 3T3 viability, CellTiter-Glo ATP luminescence, 48-72 h; AID 1345082; further: potency means the concentration at half of the fitted maximal effect; on the % scale 0 is the no-effect control and ±100 the full control effect; nearly all actives have a fitted effect of over 55% in size
#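 Cytotoxicity was measured by CellTiter-Glo ATP luminescence after 48 or 72 h compound exposure at 37 °C. Mouse NIH 3T3 fibroblasts were seeded at 400 cells/well and dosed by 23 nL pin transfer.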
# hNpr1 antagonist = blocks ANP-stimulated signaling of human Npr1 receptor; P16066; HEK293 hNpr1 GloSensor cGMP, ANP-stimulated luminescence; Potency, µM (top dose mostly 46.3 µM), for inactives: at the top dose activity change, negative = inhibition, hits mostly inhibitors; 76,000 compounds, 1.6% hits; AID 1347048; calls by dose curve; further: potency means the concentration at half of the fitted maximal effect; on the % scale 0 is the no-effect control and ±100 the full control effect; nearly all actives have a fitted effect of over 60% in size
#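 HEK293 cells stably expressing human Npr1 and cGMP GloSensor pGS-40F, loaded 2 h with 2% GloSensor reagent, given compound 30 min at room temperature. Luminescence read before and 20 min after 0.1 nM hNppA.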
# HEK cytotox = HEK 293 cell cytotoxicity; 94,000 compounds, 6.6% hits; Potency, µM (doses to about 115 µM), for the others: at the highest dose activity change, negative = cytotoxicity, most hits filed as inhibitors; HEK 293 viability, ATP luminescence (CellTiter-Glo), 48-72 h; further: potency means the concentration at half of the fitted maximal effect; on the % scale 0 is the no-effect control and ±100 the full control effect; nearly all actives have a fitted effect of over 60% in size
#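 ATP-coupled CellTiter-Glo luminescence served as viability read-out, recorded 10 min after reagent addition at room temperature. HEK 293 cells, 250 cells/well, had been incubated with pintool-transferred compound for 48 or 72 hr at 37 degree Celsius.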
# FLuc inh-1 = blocks purified firefly luciferase enzyme activity | P08659 | purified P. pyralis luciferase, luminescence, biochemical | Potency, µM (highest dose often 115 µM), hits mostly inhibitors | 76,000 compounds, 2.5% hits | AID 1347043; further: potency means the concentration at half of the fitted maximal effect; on the % scale 0 is the no-effect control and ±100 the full control effect; nearly all actives have a fitted effect of over 65% in size
# Target sequence (P08659 whole entry, looked up): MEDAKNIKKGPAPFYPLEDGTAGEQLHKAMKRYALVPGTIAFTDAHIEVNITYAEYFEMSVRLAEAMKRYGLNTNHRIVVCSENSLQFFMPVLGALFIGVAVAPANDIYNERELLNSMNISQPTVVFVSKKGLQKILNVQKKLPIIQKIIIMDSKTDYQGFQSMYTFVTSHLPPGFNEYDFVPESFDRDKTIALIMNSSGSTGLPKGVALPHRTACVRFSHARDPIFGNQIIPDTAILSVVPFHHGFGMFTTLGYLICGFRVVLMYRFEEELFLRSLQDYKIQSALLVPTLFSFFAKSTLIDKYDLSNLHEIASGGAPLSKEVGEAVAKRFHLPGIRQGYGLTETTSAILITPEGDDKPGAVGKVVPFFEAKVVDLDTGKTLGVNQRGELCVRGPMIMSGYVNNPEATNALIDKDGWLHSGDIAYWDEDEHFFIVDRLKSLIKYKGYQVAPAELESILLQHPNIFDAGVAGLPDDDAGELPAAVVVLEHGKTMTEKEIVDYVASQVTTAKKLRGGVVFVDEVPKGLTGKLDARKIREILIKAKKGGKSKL
#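 Inhibitors were tested against purified firefly luciferase in a biochemical, low-substrate format (both substrates at 10uM) and luminescence measured with a CCD imager.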
# FLuc SDR -ATP = binders stabilizing firefly luciferase, without ATP; shares compounds with FLuc inh-1; AID 1963318; Potency, µM (doses to about 32.7 µM), for inactives: top-dose activation (signal gain), hits mostly activators; Purified FLuc-C-HiBiT, Nano-Glo HiBiT luminescence, no ATP; 1,300 compounds, 7.8% hits; further: potency means the concentration at half of the fitted maximal effect; nearly all actives have a fitted effect of over 55% in size
# FLuc SDR ATP = binders stabilizing firefly luciferase, plus ATP. shares compounds with FLuc inh-1. purified FLuc-C-HiBiT + ATP, HiBiT complementation luminescence. Potency, µM (doses to about 32.7 µM), without a hit: at the top dose activation (gain of signal), usual class: activators. 1,300 compounds, 8.7% hits. AID 1963319;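 further: signal reports ligand binding via conformational change of the enzyme rather than luciferase catalysis; potency means the concentration at half of the fitted maximal effect; % of control where 0% means no effect; nearly all actives have a fitted effect of over 55% in size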
# FLuc inh-2 = blocks firefly luciferase enzymatic activity; Potency, µM (top dose mostly 32.7 µM), for the others: at the top dose activity change, negative = inhibition, hits mostly inhibitors; 1,300 compounds, 42% hits; shares compounds with FLuc inh-1; purified FLuc-C-HiBiT enzyme, luciferin luminescence; further: potency means the concentration at half of the fitted maximal effect; on the % scale 0 is the no-effect control and ±100 the full control effect; nearly all actives have a fitted effect of over 70% in size
# NPR1 antag cnf = hNpr1 antagonism, confirmation assay. 1,400 compounds, 76% hits. shares compounds with hNpr1 antagonist. AID 1347044. Potency, µM (doses to about 57.6 µM), inactives show top-dose activity change, negative = inhibition, actives largely listed as inhibitors. HEK293 hNpr1 cGMP GloSensor luminescence, ANP-stimulated; calls by dose curve; further: potency means the concentration at half of the fitted maximal effect; nearly all actives have a fitted effect of over 70% in size
# NPR2 antag = antagonizes human Npr2, subtype selectivity check. shares compounds with hNpr1 antagonist. HEK293 hNpr2 GloSensor cGMP luminescence, CNP-stimulated. Potency, µM (highest dose often 57.6 µM), without a hit: at the top dose activity change, negative = inhibition, hits mostly inhibitors. 1,400 compounds, 67% hits; calls by dose curve; further: potency means the concentration at half of the fitted maximal effect; nearly all actives have a fitted effect of over 70% in size
# FLuc counter = inhibits firefly luciferase, false Npr1 antagonist flag | shares compounds with hNpr1 antagonist | purified FLuc enzyme, luminescence, Km substrate | Potency, µM (series often up to 57.6 µM), for the others: top-dose activity change, negative = inhibition, most hits filed as inhibitors | 1,400 compounds, 0.7% hits | AID 1347047; further: potency means the concentration at half of the fitted maximal effect; 0% is about no effect
# GloSensor cGMP = control cell line activity, Npr1 antagonist counter-screen; shares compounds with hNpr1 antagonist; HEK293 GloSensor cGMP, SNP-stimulated, luminescence; Potency, µM (series often up to 57.6 µM), inactives show at the highest dose activity change, negative = inhibition, most hits filed as inhibitors; 1,400 compounds, 69% hits; calls by dose curve; further: potency means the concentration at half of the fitted maximal effect; on the % scale 0 is the no-effect control and ±100 the full control effect; nearly all actives have a fitted effect of over 70% in size
# GPT2 conf = confirmation of human GPT2 inhibitors; shares compounds with GPT2 inhibitor; GPT2 enzyme, coupled Amplex Red pyruvate fluorescence; Potency, µM, usual class: inhibitors; 95 compounds, 90% hits; AID 1671187
# Starred values were filed as active, the others as inactive; i = inactive; ? = inconclusive; nt = no result given; [ ] = remark or other dose. Unless noted, the call rests on the fitted dose curve; in most records, active means well fitted curve in the direction sought with a large enough effect; inconclusive means small, poorly fitted or top-dose-only effect, or another doubt; inactive means no such curve, though single readings can be large; an effect the other way counts as inactive or inconclusive.
SMILES,GPT2 inhibitor,NIH3T3 tox,hNpr1 antagonist,HEK cytotox,FLuc inh-1,NPR1 antag cnf,NPR2 antag,FLuc counter,GloSensor cGMP,others
CC(C)CC(=O)N1[C@H]2CC[C@@H]1c1cnc(-c3ccc(F)cc3)nc1C2,-4%,?,13µM*,20µM*,i,24µM*,24µM*,3%,19µM*,
Cc1nc(-c2cccs2)cc([C@H]2CN3CC[C@H]2C[C@@H]3CNC(=O)c2ccccc2)n1,i,?,-16%[70.6 µM],?,i,nt,nt,nt,nt,
O=C(C1CCCC1)N1[C@H]2CC[C@@H]1c1cnc(-c3ccc(F)cc3)nc1C2,i,-11%,10µM*,16µM*,i,8.6µM*,12µM*,-1%,8.6µM*,
COc1cc2c(cc1Oc1ccccc1)NC(=O)C21CCN(Cc2cccc(O)c2)CC1,-17%[88.5 µM],22µM*,?,?,i,40µM*,?,2%[86.2 µM],31µM*,
CC[C@H]1CN2CC[C@H]1C[C@@H]2CNS(=O)(=O)c1ccc(OC)cc1,-4%[88.5 µM],-5%[174 µM],2%[70.6 µM],-1%[172 µM],i,nt,nt,nt,nt,
CN1Cc2ccccc2-n2ccnc2C12CCN(C(=O)C1(c3ccccc3)CC1)CC2,-3%,-5%,?,?,i,?,?,-1%,14%,
CCn1nccc1C(=O)N1[C@H]2CC[C@@H]1c1cnc(-c3ccc(F)cc3)nc1C2,i,?,6.3µM*,?,i,11µM*,12µM*,2%,11µM*,
O=C(Cc1ccc(F)cc1)N1CCN(Cc2ccccc2-c2ccccc2F)CC1,i,?,nt,?,nt,nt,nt,nt,nt,
CN1CC2(C1)C(=O)N(C)C(=O)[C@@H]1C[C@@H](O)CN12,4%[88.5 µM],0%[230 µM],2%[70.6 µM],4%[230 µM],i,nt,nt,nt,nt,
CCn1cc(CN2CCN(C(=O)Cc3cccs3)CC2)ccc1=O,?,-14%,1%,-18%,?,nt,nt,nt,nt,
COc1cc2c(cc1OCc1ccncc1)NC(=O)C21CCN(Cc2ccccc2O)CC1,i,?,-23%,45µM*,i,nt,nt,nt,nt,
Oc1ccc2[nH]cc(CCCCN3CC=C(c4ccccc4)CC3)c2c1,3.5µM*,nt,nt,nt,nt,nt,nt,nt,nt,GPT2 conf=7.7*
CC(C)C(=O)N1[C@H]2CC[C@@H]1c1cnc(-c3ccc(F)cc3)nc1C2,-3%,-28%,22µM*,?,i,19µM*,22µM*,1%,19µM*,
CN(Cc1cccc(-c2ccncc2)c1)C(=O)Oc1ccc(-c2ccc(C(N)=O)cc2)cc1,i,nt,nt,nt,nt,nt,nt,nt,nt,
Cc1ccc(Cn2nc(C(=O)N[C@@H]3C(C)(C)[C@@H]4CC[C@@]3(C)C4)cc2-c2ccc(Cl)c(C)c2)cc1,i,nt,nt,nt,nt,nt,nt,nt,nt,
COc1cc2c(cc1OCc1ccccc1)NC(=O)C21CCN(c2ccccn2)CC1,i,-21%[138 µM],?,?,i,?,?,-3%[86.2 µM],?,
COc1ccc(CC(=O)N2CCC3(CC2)c2nccn2-c2ccccc2CN3C)cc1,-7%,?,?,-7%,i,?,?,1%,0%,
O=C1Nc2ccccc2C12CCN(Cc1cccnc1)C2 (stereo not given),4%[88.5 µM],-19%[138 µM],0%[70.6 µM],-17%[172 µM],i,nt,nt,nt,nt,
CC(=O)O[C@H]1CN2CCC1CC2,i,nt,nt,nt,nt,nt,nt,nt,nt,
CCCCc1cn(C[C@H]2CC3CCN2C[C@@H]3C(=O)NCc2ccco2)nn1 (stereo not given in full),-25%[88.5 µM],-13%[174 µM],-3%[70.6 µM],-22%[172 µM],i,nt,nt,nt,nt,
CCC(c1cccs1)N1C(=O)[C@H]2CNC[C@H]2C1=O (stereo not given in full),i,3%,2%,-24%,i,nt,nt,nt,nt,
CN(Cc1ccccc1)C[C@H]1CN2CC[C@H]1C[C@@H]2CNC(=O)c1ccccc1,-15%[88.5 µM],?,1%[70.6 µM],?,i,nt,nt,nt,nt,
c1nc(N2C[C@@H](c3ccc4c(c3)OCO4)[C@@H]3[C@H]2C2CCN3CC2)c2[nH]cnc2n1,0%,-10%,0%,-6%,i,nt,nt,nt,nt,FLuc SDR -ATP=13%;FLuc SDR ATP=10%;FLuc inh-2=3%
Cc1nc(-c2ccccc2Br)cc([C@H]2CN3CC[C@H]2C[C@@H]3CNC(=O)Nc2ccc(Cl)cc2)n1,1%,35µM*,-6%,22µM*,i,nt,nt,nt,nt,
